Results reported in PubChem BioAssay.
For part of these data: Entries with a potency or affinity are not part of this list. The source made the active and inactive calls. Unless noted, no cut-off is given here; in the data, nearly all actives have IC50 up to about 0.98 µM.

Test system: not listed separately
Assay: inhibition of 3D7 malaria parasite growth – strain 3D7 (AID 2306; call rule not given here;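 note: 0% = DMSO wells and 100% = chloroquine plus artemisinin control wells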)
Conditions: P. falciparum 3D7 erythrocytic growth, LDH absorbance, 72 h; at 2 µM; hits give high values

Question: Which growth inhibition does the source give for `COc1cc(C2=NN(S(=O)(=O)c3c(Cl)cc(Cl)cc3Cl)CCCC2)ccc1Cl` here?
Answer: Its growth inhibition is 98% (active).

Question: Which growth inhibition does the source give for `CC(C)NCc1ccc(-c2cccc(NC(=O)c3ccc(F)cc3)c2)cc1` here?
Answer: Its growth inhibition is 91% (active).

Question: With `CCCc1ccc(C(=O)N2[C@@H](c3nccs3)[C@@H](C(N)=O)C[C@@]2(CC(C)C)C(=O)O)cc1` as the molecule, how does the growth inhibition read?
Answer: The growth inhibition was 94% (active).

Biological target: Calcium-dependent protein kinase 1 (Plasmodium falciparum (isolate 3D7)) (UniProt P62344)
Sequence (P62344 whole entry, looked up): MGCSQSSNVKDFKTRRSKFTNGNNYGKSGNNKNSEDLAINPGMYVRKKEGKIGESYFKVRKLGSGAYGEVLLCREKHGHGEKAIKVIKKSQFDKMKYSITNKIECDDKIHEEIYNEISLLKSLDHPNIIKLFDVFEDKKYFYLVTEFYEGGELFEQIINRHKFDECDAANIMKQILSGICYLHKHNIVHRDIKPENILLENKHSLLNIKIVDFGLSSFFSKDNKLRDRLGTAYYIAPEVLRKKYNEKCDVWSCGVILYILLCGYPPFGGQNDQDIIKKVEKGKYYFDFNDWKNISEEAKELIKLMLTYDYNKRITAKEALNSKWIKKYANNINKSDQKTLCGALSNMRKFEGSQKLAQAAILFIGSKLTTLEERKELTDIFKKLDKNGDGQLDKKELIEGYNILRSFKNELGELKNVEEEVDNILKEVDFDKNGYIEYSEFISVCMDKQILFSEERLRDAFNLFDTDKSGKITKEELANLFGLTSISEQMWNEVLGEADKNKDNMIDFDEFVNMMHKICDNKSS
Assay: PfCDPK1 kinase inhibitors, biochemical, TCAMS library (AID 1159585);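 note: inhibitors leave more ATP so luminescence rises with inhibition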
Conditions: recombinant PfCDPK1, Kinase-Glo ATP depletion luminescence

Question: For `COc1cc2nc(C)nc(Nc3ccc(Oc4ccccc4)cc3)c2cc1OC`, which outcome is on record?
Answer: Its outcome is “inactive”.

Question: With `Cc1ccc(CN(Cc2ccc(C(=O)N(C)C)cc2)Cc2ccc3c(c2)OCCO3)cc1C` as the molecule, how does the outcome read?
Answer: Its outcome is “inactive”.

Question: Which outcome does the source give for `Cc1cc(CN2CC[C@H](NC(=O)c3ccc(Cl)c(Cl)c3)C2)ccc1OCCCN(C)C` here?
Answer: Its outcome is “inactive”.

Question: For `O=C(Nc1cccc(-c2csc(-c3nc4ccccc4[nH]3)c2)c1)c1ccoc1`, which outcome is on record?
Answer: Its outcome is “inactive”.

Question: Which outcome does the source give for `CCC[C@@H]([C@@H](CC1CCCCC1)C(=O)NC(C(=O)Nc1nccs1)C(CC)c1ccccc1)N(O)C=O` (stereo not given in full) here?
Answer: The outcome was “inactive”.

Question: With `FC(F)(F)c1ccc2nc(-c3ccc(-c4ccc(CNCc5cnn(-c6ccccc6)n5)cc4)s3)[nH]c2c1` as the molecule, how does the outcome read?
Answer: Its outcome is “inactive”.

Question: With `CN1CCN(CC(=O)Nc2cccc(-c3cccc(-c4nc5ccc(F)cc5[nH]4)c3)c2)CC1` as the molecule, how does the outcome read?
Answer: The outcome was “inactive”.

Question: With `CN(C)c1ccc(CN2CCC(NC(=O)c3ccc(-c4ccc(N(C)C)cc4)s3)CC2)cc1` as the molecule, how does the outcome read?
Answer: Its outcome is “inactive”.

Question: Which outcome does the source give for `CN1CCC(NCc2cccc(-c3ccc(S(=O)(=O)NCCN4CCCC4)s3)c2)CC1` here?
Answer: Its outcome is “inactive”.

Question: With `CC(C)Oc1cccc(-c2ccc(C(=O)NCC3CCCN(Cc4cccc(C(F)(F)F)c4)C3)s2)c1` (stereo not given) as the molecule, how does the outcome read?
Answer: The outcome was “inactive”.

Question: For `Cc1cc(NN=Cc2ccc(F)cc2)c2cccc(C)c2n1`, which outcome is on record?
Answer: Its outcome is “inactive”.

Question: Which outcome does the source give for `N#Cc1cccc(Nc2nccc(NCC(O)c3ccc(C(F)(F)F)cc3)n2)c1` (stereo not given) here?
Answer: The outcome was “inactive”.
